In ChEMBL document CHEMBL2218924, “A broad activity screen in support of a chemogenomic map for kinase signalling research and drug discovery” (Biochem J, 2013):

Experiments:
[1] = target: T1, Serine/threonine-protein kinase TBK1 (Homo sapiens) (UniProt Q9UHD2); conditions: at 10 µM
T1 sequence (whole entry): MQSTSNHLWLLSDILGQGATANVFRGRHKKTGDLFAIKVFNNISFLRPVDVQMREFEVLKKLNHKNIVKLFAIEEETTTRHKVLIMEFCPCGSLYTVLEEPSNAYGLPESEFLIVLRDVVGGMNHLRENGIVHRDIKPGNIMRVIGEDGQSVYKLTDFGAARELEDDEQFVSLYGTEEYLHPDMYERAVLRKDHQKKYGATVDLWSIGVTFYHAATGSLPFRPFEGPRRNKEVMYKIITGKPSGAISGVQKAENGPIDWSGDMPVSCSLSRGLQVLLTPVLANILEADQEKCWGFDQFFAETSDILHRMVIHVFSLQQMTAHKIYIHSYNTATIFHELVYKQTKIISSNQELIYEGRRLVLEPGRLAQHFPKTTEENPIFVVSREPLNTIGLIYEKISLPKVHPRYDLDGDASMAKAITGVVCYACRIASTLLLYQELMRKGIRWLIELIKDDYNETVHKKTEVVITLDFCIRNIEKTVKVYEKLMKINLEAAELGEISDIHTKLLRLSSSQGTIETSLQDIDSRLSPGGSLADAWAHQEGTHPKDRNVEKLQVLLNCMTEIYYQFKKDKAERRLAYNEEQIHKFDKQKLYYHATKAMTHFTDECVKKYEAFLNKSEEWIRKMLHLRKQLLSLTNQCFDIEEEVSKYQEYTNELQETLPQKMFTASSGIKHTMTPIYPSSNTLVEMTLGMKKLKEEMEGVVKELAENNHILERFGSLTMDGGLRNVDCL

[2] = target: T2, TGF-beta receptor type-1 (Homo sapiens) (UniProt P36897); conditions: at 1 µM
T2 sequence (whole entry): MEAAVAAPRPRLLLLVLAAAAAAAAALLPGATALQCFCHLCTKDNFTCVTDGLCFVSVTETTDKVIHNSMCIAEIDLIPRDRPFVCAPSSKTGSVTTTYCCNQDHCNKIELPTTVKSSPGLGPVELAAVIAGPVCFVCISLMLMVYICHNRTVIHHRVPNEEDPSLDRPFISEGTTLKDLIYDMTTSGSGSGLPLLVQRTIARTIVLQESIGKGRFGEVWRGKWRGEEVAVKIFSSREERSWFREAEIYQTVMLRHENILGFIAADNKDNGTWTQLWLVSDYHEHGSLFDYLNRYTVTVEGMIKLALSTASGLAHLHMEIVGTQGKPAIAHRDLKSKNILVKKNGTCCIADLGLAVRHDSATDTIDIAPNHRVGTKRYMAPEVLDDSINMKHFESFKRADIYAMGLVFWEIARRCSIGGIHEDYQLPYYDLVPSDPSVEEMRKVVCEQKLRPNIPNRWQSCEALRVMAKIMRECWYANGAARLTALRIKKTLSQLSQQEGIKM

[3] = target: T2, TGF-beta receptor type-1 (Homo sapiens); conditions: at 10 µM
[4] = target: Insulin-like growth factor 1 receptor (Homo sapiens) (UniProt P08069); conditions: at 1 µM
[5] = target: Insulin-like growth factor 1 receptor (Homo sapiens) (UniProt P08069); conditions: at 10 µM
[6] = target: T3, Inhibitor of nuclear factor kappa-B kinase subunit alpha (Homo sapiens) (UniProt O15111); conditions: at 1 µM
T3 sequence (whole entry): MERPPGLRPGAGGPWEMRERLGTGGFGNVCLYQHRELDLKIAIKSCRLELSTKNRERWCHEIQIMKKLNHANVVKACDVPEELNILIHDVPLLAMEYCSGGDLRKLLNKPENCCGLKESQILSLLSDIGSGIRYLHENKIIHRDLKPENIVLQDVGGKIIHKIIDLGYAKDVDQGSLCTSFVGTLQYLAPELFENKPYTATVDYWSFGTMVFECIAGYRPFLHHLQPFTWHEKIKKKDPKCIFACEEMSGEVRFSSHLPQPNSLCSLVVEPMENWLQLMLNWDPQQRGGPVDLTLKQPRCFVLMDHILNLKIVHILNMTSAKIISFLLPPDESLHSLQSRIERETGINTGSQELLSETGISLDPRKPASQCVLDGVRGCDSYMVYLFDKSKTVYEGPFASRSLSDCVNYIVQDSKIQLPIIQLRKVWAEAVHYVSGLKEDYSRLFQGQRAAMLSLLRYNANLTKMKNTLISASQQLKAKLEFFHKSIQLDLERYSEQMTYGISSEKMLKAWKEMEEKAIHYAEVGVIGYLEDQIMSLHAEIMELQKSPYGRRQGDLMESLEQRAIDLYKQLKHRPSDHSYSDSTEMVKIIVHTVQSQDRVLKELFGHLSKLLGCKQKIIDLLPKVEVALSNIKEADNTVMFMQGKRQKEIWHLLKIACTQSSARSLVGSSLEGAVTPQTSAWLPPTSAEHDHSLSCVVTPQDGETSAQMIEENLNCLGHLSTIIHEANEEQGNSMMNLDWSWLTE

[7] = target: T3, Inhibitor of nuclear factor kappa-B kinase subunit alpha (Homo sapiens); conditions: at 10 µM
[8] = target: T4, Inhibitor of nuclear factor kappa-B kinase subunit beta (Homo sapiens) (UniProt O14920); conditions: at 1 µM
T4 sequence (whole entry): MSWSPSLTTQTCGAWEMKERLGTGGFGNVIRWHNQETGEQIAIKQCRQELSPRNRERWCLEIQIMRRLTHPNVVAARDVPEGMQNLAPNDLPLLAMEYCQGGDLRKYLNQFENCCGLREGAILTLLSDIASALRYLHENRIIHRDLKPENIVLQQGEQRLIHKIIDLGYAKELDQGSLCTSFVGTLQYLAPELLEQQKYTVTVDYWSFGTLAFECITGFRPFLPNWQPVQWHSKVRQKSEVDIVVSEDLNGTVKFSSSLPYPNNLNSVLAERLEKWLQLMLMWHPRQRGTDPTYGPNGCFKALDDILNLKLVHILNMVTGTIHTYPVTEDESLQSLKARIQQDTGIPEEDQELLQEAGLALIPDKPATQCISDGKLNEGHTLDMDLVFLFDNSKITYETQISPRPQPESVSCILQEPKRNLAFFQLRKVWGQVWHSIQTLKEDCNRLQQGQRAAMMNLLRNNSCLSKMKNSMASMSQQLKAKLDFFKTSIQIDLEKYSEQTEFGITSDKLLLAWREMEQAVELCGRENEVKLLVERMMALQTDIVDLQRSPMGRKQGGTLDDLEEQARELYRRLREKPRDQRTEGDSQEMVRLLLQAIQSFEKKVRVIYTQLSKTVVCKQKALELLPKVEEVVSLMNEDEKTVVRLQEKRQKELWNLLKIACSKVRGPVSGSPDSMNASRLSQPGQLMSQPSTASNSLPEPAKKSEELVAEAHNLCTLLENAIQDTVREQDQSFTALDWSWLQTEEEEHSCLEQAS

[9] = target: T4, Inhibitor of nuclear factor kappa-B kinase subunit beta (Homo sapiens); conditions: at 10 µM
[10] = target: Insulin receptor (Homo sapiens) (UniProt P06213); conditions: at 1 µM
Insulin receptor (Homo sapiens), sequence (P06213 28-758 limits assumed): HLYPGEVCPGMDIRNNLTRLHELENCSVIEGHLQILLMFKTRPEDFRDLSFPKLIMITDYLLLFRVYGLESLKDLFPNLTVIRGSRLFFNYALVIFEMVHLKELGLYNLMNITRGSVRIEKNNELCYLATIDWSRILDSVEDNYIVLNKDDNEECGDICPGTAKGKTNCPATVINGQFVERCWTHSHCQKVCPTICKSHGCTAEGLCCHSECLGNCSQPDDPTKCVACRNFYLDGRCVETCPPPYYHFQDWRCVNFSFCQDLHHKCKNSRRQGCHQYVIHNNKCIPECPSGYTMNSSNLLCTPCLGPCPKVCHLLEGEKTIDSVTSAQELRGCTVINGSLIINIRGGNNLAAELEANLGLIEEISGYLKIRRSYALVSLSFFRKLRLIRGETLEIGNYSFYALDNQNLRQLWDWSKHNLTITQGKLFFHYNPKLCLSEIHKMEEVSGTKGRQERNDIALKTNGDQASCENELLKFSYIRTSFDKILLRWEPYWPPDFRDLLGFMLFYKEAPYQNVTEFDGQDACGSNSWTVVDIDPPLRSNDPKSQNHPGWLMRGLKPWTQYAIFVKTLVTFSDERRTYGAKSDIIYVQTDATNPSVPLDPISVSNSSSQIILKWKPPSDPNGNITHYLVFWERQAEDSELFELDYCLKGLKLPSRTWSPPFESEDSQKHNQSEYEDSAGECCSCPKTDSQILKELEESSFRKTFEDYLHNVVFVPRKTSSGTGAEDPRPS
Insulin receptor (Homo sapiens), sequence (P06213 763-1382 limits assumed): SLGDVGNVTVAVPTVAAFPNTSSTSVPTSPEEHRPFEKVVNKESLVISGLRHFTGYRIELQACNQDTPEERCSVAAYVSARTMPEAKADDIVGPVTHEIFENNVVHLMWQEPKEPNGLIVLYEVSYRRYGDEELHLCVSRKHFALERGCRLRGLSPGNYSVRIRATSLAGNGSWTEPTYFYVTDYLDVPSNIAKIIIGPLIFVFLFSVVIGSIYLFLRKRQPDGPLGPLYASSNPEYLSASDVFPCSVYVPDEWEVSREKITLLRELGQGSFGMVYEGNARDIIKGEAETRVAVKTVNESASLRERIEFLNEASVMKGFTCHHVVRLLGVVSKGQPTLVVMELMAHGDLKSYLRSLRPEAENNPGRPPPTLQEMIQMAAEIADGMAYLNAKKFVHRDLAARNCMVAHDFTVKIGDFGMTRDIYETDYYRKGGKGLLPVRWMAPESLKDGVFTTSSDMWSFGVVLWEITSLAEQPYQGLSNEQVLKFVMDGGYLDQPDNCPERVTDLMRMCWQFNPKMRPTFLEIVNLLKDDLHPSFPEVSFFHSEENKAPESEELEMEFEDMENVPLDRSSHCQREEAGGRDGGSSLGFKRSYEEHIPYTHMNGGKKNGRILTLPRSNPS

Insulin-like growth factor 1 receptor (Homo sapiens), sequence (P08069 31-736 limits assumed): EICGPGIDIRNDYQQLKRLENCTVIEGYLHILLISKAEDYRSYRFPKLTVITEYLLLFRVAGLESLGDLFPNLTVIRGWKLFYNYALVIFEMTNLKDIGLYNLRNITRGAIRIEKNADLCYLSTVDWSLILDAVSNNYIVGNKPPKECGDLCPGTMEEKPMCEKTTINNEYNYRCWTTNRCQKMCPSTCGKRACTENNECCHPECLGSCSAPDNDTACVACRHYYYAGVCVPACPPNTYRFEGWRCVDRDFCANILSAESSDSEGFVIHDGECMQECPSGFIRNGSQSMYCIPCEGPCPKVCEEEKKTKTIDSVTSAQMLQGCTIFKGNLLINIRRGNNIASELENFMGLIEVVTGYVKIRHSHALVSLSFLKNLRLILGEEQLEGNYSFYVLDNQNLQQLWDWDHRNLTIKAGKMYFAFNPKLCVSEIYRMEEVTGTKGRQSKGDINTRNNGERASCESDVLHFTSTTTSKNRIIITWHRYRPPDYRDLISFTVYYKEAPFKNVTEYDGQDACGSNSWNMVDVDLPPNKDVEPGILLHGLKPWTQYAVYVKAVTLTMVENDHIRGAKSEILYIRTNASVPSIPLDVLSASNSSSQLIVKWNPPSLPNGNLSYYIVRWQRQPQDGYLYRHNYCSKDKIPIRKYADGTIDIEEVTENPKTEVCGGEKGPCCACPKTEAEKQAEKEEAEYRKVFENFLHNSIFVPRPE
Insulin-like growth factor 1 receptor (Homo sapiens), sequence (P08069 741-1367 limits assumed): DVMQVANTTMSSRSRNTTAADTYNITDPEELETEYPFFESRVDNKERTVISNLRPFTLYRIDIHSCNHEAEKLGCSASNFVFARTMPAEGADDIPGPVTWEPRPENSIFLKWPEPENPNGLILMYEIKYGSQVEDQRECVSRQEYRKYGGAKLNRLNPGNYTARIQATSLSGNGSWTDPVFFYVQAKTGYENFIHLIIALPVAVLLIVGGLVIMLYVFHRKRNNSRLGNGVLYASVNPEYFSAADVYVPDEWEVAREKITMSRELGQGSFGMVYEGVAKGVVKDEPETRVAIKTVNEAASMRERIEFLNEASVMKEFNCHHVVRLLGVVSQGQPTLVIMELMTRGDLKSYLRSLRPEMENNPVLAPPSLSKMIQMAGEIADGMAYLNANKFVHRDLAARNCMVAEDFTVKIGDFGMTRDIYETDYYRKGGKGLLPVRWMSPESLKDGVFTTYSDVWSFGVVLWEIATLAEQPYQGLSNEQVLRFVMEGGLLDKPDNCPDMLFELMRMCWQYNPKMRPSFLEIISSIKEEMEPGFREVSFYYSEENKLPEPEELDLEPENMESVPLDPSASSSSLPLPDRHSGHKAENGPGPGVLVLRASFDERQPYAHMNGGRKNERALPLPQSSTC

`C[C@@H](N)[C@H]1CC[C@H](C(=O)Nc2ccncc2)CC1` was tested, and the residual activity [1] was 99%, the residual activity [2] was 113% and the residual activity [3] was 105%. For the same molecule, the residual activity [4] was 115%, the residual activity [5] was 105% and the residual activity [6] was 136%. The residual activity [7] was 64%, the residual activity [8] was 87% and the residual activity [9] was 77%. For the same molecule, the residual activity [10] was 100%.
